# Source: PubChem BioAssay AID1159580 (chemical genetic matrix, 2015)
# Hit rate of the full screen: of about 5,500 compounds, about 2,000 (36%) were called active. Not shown: some 18% with an inconclusive outcome. The list shows a part of the results. Unmarked numbers belong to inactive results. Rule as the data show it: active = normalized growth mostly below about 0.91 (no sharp cut-off); inconclusive = no clear call, values can overlap the other calls; inactive = mostly above about 0.92.
# Assay: chemical genetic growth profiling, strain panel (AID 1159580);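 also: tested at 20 µM; growth read once vehicle control cultures reached saturation at 30 °C; 1 = growth at the plate median or of vehicle wells; lower values mean less growth of the strain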
# Conditions: growth OD
compound,measurement,setting,value
CC1(C)C=Cc2c(cc3occ(-c4ccc5c(c4)OCO5)c(=O)c3c2O)O1,normalized growth,"S. cerevisiae deletion strains, locus YJL164C, strain tpk1, stronger effect = lower value",0.967
same,normalized growth,"S. cerevisiae deletion strains, locus YJL166W, strain qcr8, stronger effect = lower value",0.943
same,normalized growth,"S. cerevisiae deletion strains, locus YJL168C, strain set2, stronger effect = lower value",1.01
same,normalized growth,"S. cerevisiae deletion strains, locus YJL187C, strain SWE1 (second series), stronger effect = lower value",0.92
same,normalized growth,"S. cerevisiae deletion strains, locus YJL187C, strain SWE1, stronger effect = lower value",0.967
same,normalized growth,"S. cerevisiae deletion strains, locus YJR075W, strain HOC1, stronger effect = lower value",0.996
same,normalized growth,"S. cerevisiae deletion strains, locus YKL068W, stronger effect = lower value",1.02
same,normalized growth,"S. cerevisiae deletion strains, locus YKL160W, strain elf1, stronger effect = lower value",1.02
same,normalized growth,"S. cerevisiae deletion strains, locus YKL190W, strain CNB1, stronger effect = lower value",0.967
same,normalized growth,"S. cerevisiae deletion strains, locus YKR001C, strain vps1, stronger effect = lower value",0.988
same,normalized growth,"S. cerevisiae deletion strains, locus YKR026C, strain gcn3, stronger effect = lower value",0.983
same,normalized growth,"S. cerevisiae deletion strains, locus YKR091W, strain srl3, stronger effect = lower value",0.981
same,normalized growth,"S. cerevisiae deletion strains, locus YLL001W, strain dnm1, stronger effect = lower value",0.959
same,normalized growth,"S. cerevisiae deletion strains, locus YLL026W, stronger effect = lower value",0.961
same,normalized growth,"S. cerevisiae deletion strains, locus YLL041C, strain sdh2, stronger effect = lower value",0.993
same,normalized growth,"S. cerevisiae deletion strains, locus YLR027C, strain aat2, stronger effect = lower value",0.943
same,normalized growth,"S. cerevisiae deletion strains, locus YLR039C, strain RIC1, stronger effect = lower value",1.11
same,normalized growth,"S. cerevisiae deletion strains, locus YLR058C, strain SHM2, stronger effect = lower value",0.933
same,normalized growth,"S. cerevisiae deletion strains, locus YLR102C, strain apc9, stronger effect = lower value",1.03
same,normalized growth,"S. cerevisiae deletion strains, locus YLR221C, strain rsa3, stronger effect = lower value",0.897 (active)
same,normalized growth,"S. cerevisiae deletion strains, locus YLR258W, strain gsy2, stronger effect = lower value",0.963
same,normalized growth,"S. cerevisiae deletion strains, locus YLR262C, strain YPT6 (second series), stronger effect = lower value",0.945
same,normalized growth,"S. cerevisiae deletion strains, locus YLR262C, strain YPT6, stronger effect = lower value",1.14
same,normalized growth,"S. cerevisiae deletion strains, locus YLR268W, strain sec22, stronger effect = lower value",0.943
same,normalized growth,"S. cerevisiae deletion strains, locus YLR320W, strain mms22, stronger effect = lower value",0.917
same,normalized growth,"S. cerevisiae deletion strains, locus YLR342W, strain FKS1, stronger effect = lower value",0.907 (active)
same,normalized growth,"S. cerevisiae deletion strains, locus YLR357W, strain rsc2, stronger effect = lower value",0.905
same,normalized growth,"S. cerevisiae deletion strains, locus YLR370C, strain arc18, stronger effect = lower value",0.978
same,normalized growth,"S. cerevisiae deletion strains, locus YLR371W, strain rom2, stronger effect = lower value",0.92
same,normalized growth,"S. cerevisiae deletion strains, locus YLR384C, strain iki3, stronger effect = lower value",0.976
same,normalized growth,"S. cerevisiae deletion strains, locus YLR418C, strain cdc73, stronger effect = lower value",1.02
same,normalized growth,"S. cerevisiae deletion strains, locus YML016C, strain PPZ1, stronger effect = lower value",0.954
same,normalized growth,"S. cerevisiae deletion strains, locus YML032C, strain rad52, stronger effect = lower value",1
same,normalized growth,"S. cerevisiae deletion strains, locus YML120C, strain ndi1, stronger effect = lower value",1.01
same,normalized growth,"S. cerevisiae deletion strains, locus YML124C, strain tub3, stronger effect = lower value",1.02
same,normalized growth,"S. cerevisiae deletion strains, locus YMR058W, strain fet3, stronger effect = lower value",0.676 (active)
same,normalized growth,"S. cerevisiae deletion strains, locus YMR078C, strain ctf18, stronger effect = lower value",1.04
same,normalized growth,"S. cerevisiae deletion strains, locus YMR125W, strain sto1, stronger effect = lower value",1.01
same,normalized growth,"S. cerevisiae deletion strains, locus YMR129W, stronger effect = lower value",0.993
same,normalized growth,"S. cerevisiae deletion strains, locus YMR205C, strain PFK2, stronger effect = lower value",0.971
same,normalized growth,"S. cerevisiae deletion strains, locus YMR223W, strain ubp8, stronger effect = lower value",0.959
same,normalized growth,"S. cerevisiae deletion strains, locus YMR231W, strain pep5, stronger effect = lower value",0.975
same,normalized growth,"S. cerevisiae deletion strains, locus YMR263W, strain SAP30, stronger effect = lower value",1
same,normalized growth,"S. cerevisiae deletion strains, locus YMR307W, strain GAS1, stronger effect = lower value",0.946
same,normalized growth,"S. cerevisiae deletion strains, locus YNL067W, strain RPL9B, stronger effect = lower value",0.995
same,normalized growth,"S. cerevisiae deletion strains, locus YNL071W, strain lat1, stronger effect = lower value",0.986
same,normalized growth,"S. cerevisiae deletion strains, locus YNL209W, strain ssb2, stronger effect = lower value",0.738 (active)
same,normalized growth,"S. cerevisiae deletion strains, locus YNL233W, strain BNI4, stronger effect = lower value",0.881
same,normalized growth,"S. cerevisiae deletion strains, locus YNL248C, strain rpa49, stronger effect = lower value",0.963
same,normalized growth,"S. cerevisiae deletion strains, locus YNL250W, strain rad50, stronger effect = lower value",1.06
same,normalized growth,"S. cerevisiae deletion strains, locus YNL271C, strain bni1, stronger effect = lower value",1
same,normalized growth,"S. cerevisiae deletion strains, locus YNL298W, strain CLA4, stronger effect = lower value",1.01
same,normalized growth,"S. cerevisiae deletion strains, locus YNL307C, strain MCK1, stronger effect = lower value",1.02
same,normalized growth,"S. cerevisiae deletion strains, locus YNL322C, strain KRE1 (second series), stronger effect = lower value",0.999
same,normalized growth,"S. cerevisiae deletion strains, locus YNR049C, strain mso1, stronger effect = lower value",0.991
same,normalized growth,"S. cerevisiae deletion strains, locus YNR052C, strain pop2, stronger effect = lower value",1
same,normalized growth,"S. cerevisiae deletion strains, locus YOL012C, strain htz1",0.804
same,normalized growth,"S. cerevisiae deletion strains, locus YOL147C, strain pex11, stronger effect = lower value",1.01
same,normalized growth,"S. cerevisiae deletion strains, locus YOR001W, strain rrp6, stronger effect = lower value",0.93
same,normalized growth,"S. cerevisiae deletion strains, locus YOR061W, strain CKA2, stronger effect = lower value",0.924
same,normalized growth,"S. cerevisiae deletion strains, locus YOR069W, strain VPS5, stronger effect = lower value",0.96
same,normalized growth,"S. cerevisiae deletion strains, locus YOR070C, strain gyp1, stronger effect = lower value",0.905 (active)
same,normalized growth,"S. cerevisiae deletion strains, locus YOR080W, strain dia2, stronger effect = lower value",0.963
same,normalized growth,"S. cerevisiae deletion strains, locus YOR083W, strain WHI5, stronger effect = lower value",0.928
same,normalized growth,"S. cerevisiae deletion strains, locus YOR106W, strain vam3, stronger effect = lower value",0.907
same,normalized growth,"S. cerevisiae deletion strains, locus YOR136W, strain idh2, stronger effect = lower value",1.03
same,normalized growth,"S. cerevisiae deletion strains, locus YOR144C, strain elg1, stronger effect = lower value",1.02
same,normalized growth,"S. cerevisiae deletion strains, locus YOR184W, strain ser1, stronger effect = lower value",0.971
same,normalized growth,"S. cerevisiae deletion strains, locus YOR265W, strain rbl2, stronger effect = lower value",0.947
same,normalized growth,"S. cerevisiae deletion strains, locus YOR270C, strain vph1, stronger effect = lower value",0.952
same,normalized growth,"S. cerevisiae deletion strains, locus YOR290C, strain snf2, stronger effect = lower value",0.981
same,normalized growth,"S. cerevisiae deletion strains, locus YOR316C, strain cot1, stronger effect = lower value",1.02
same,normalized growth,"S. cerevisiae deletion strains, locus YPL051W, strain arl3, stronger effect = lower value",0.855 (active)
same,normalized growth,"S. cerevisiae deletion strains, locus YPL055C, strain LGE1, stronger effect = lower value",0.871
same,normalized growth,"S. cerevisiae deletion strains, locus YPL078C, strain atp4, stronger effect = lower value",1.02
same,normalized growth,"S. cerevisiae deletion strains, locus YPL106C, strain sse1, stronger effect = lower value",0.901
same,normalized growth,"S. cerevisiae deletion strains, locus YPL240C, strain hsp82, stronger effect = lower value",0.989
same,normalized growth,"S. cerevisiae deletion strains, locus YPR119W, strain clb2, stronger effect = lower value",1.04
same,normalized growth,"S. cerevisiae deletion strains, locus YPR141C, strain kar3, stronger effect = lower value",1.02
same,normalized growth,"S. cerevisiae deletion strains, locus YPR163C, strain tif3, stronger effect = lower value",1.02
same,normalized growth,"S. cerevisiae deletion strains, locus YPR167C, strain met16, stronger effect = lower value",0.967
same,normalized growth,"S. cerevisiae deletion strains, strain wtn01, stronger effect = lower value",0.952
same,normalized growth,"S. cerevisiae strains, strain wild type, stronger effect = lower value",0.889 (active)
